# Assay results: ChEMBL document CHEMBL3988442, “University of Dundee, Small-Polar-MMV Screening Library” (2021)
# In all, about 48,000 compounds went through this assay and about 13,000 (27%) showed an effect of 50% or more. The list shows a part of the results.
# Tested on: Wolbachia pipientis
# Test: Anti-Wolbachia Cell-Based Screen
# Format: functional
# Parameters: scale not given: in the data most compounds retested in dose-response had high values
# Details: 5 µM
row,Structure (SMILES),Percent Effect [%]
1,CNC(=O)CCNC(=O)c1cccc(Cn2nc(C)cc2C)c1,-10.69
2,Cc1nc(NC(=O)N(C)Cc2ccsc2)nn1C,1.412
3,CC(C)N(C)Cc1cn2c(n1)CN(Cc1ccsc1)CC2.O=C(O)C(F)(F)F.O=C(O)C(F)(F)F,6.195
4,COC(=O)c1ccc(N2CCN(C(=O)C3CCC3)C(C)C2)cc1 (configuration not stated),-8.706
5,O=C(Cc1ccc(-n2cccn2)cc1)N1CCCC(n2cccn2)C1 (configuration not stated),7.23
6,CCC(NC(=O)c1cc(CC(C)C)nn1C)c1cccc(C)n1 (configuration not stated),-23.09
7,CC1CCN(CC(=O)NC2CCN(C(C)c3ccccc3)CC2)CC1.Cl (configuration not stated),112.7
8,O=C(c1ccc(Br)s1)N1CCN(Cc2ccc(OC(F)(F)F)cc2)CC1,-12.95
9,CCCc1n[nH]c(C2CN(C(=O)c3ccc(C)[nH]c3=O)CCO2)n1 (configuration not stated),101.9
10,Cc1cc(C(=O)N2CCCC2Cn2nc(C)cc2C)on1 (configuration not stated),-0.3102
11,O=c1ccc2c(n1CC1CC1)CCC(NS(=O)(=O)C1CC1)C2 (configuration not stated),-36.22
12,CCN1CCN(C(=O)c2ccc(OC)nn2)c2ccccc21,6.209
13,Cn1cc(C(=O)N2CCCC(c3cnccn3)C2)cn1 (configuration not stated),131
14,O=C(c1cnco1)N1CCCC(Cc2cccc3ncccc23)C1 (configuration not stated),-11.15
15,CCOc1ccc(CCC(=O)N2CC[C@H]3C(=O)NCCO[C@H]3C2)cc1,8.218
16,COc1cccc(CC2(C(=O)O)CCN(c3nccs3)CC2)c1,5.275
17,COc1ccc(CNC2CCN(c3ccccc3)C2)cc1O (configuration not stated),14.8
18,CCC(=O)Nc1ccc2c(c1)C1(CCOCC1)CN2CCF.O=C(O)C(F)(F)F,102.7
19,Cc1ccccc1CN1C[C@@H]2CC[C@H](C1)N(CC1CCC1)C2=O,-3.68
20,Cc1cccc(C(=O)N2C[C@@H]3CCN(C(C)C)C[C@@H]3C2)c1.O=C(O)C(F)(F)F,-3.353
21,COCCn1c(=O)n(Cc2ccc(Cl)s2)c2cc(C(=O)O)ccc21,5.462

row,Structure (SMILES),Percent Effect [%]
1,Cc1nc(N(C)C)nc(NCCc2cnccn2)c1C,98.55
2,O=C(O)C(F)(F)F.O=C(O)C(F)(F)F.O=S1(=O)CCN(Cc2cccnc2)[C@H]2CCN(c3ncccn3)CC[C@H]21,0.02856
3,FC(F)(F)c1ccc2nc([C@H]3CCN(C4CCCCC4)C3)[nH]c2c1,3.029
4,CN1CCC(N(C)CCC(=O)N2CCC(CCc3ccccc3)CC2)C1 (configuration not stated),-7.751
5,O=C(NC1CC1)c1ccc(SCc2cscn2)cc1,-37.4
6,CCC[C@H]1CN(Cc2cncn2C)C[C@@H]1NC(=O)C1(COC)CCC1,-8.158
7,CN1CCCC2(CC1)CCN(C(=O)CCc1ccccc1O)CC2,-5.541
8,Cc1ccc(C(=O)N2CCCS2(=O)=O)cc1Cl,-5.646
9,CC1(C)CNC(=O)c2nc(CCN3CCC(O)CC3)[nH]c2C1,-46.57
10,CCN1C[C@H]2C3(CCN(S(C)(=O)=O)CC3)CC[C@@]2(C(=O)N(C)C)C1.O=C(O)C(F)(F)F,-24.55
11,CN(C)C(=O)C1(C)CN(Cc2cn(C)c3ccc(F)cc23)CCO1 (configuration not stated),142.1
12,CC1CCCCN1c1nc2c(c(=O)[nH]1)CCN(Cc1ccccn1)C2 (configuration not stated),67.76
13,N#Cc1cc(S(N)(=O)=O)ccc1NC1CCc2c(F)cccc21 (configuration not stated),-10.31
14,O=C(COc1ccc2c(c1)CCC2)NS(=O)(=O)c1cncc(Br)c1,-16.45
15,CCCNC(=O)c1sc(Nc2ccc(Cl)cn2)nc1C,11.67
16,C=C(C)CN1CCC(NC(=O)NCCc2cccc(C(N)=O)c2)CC1,-8.268
17,CC(C)n1cnc2ccc(NC(=O)CCCn3cccn3)cc2c1=O,106
18,Cc1cccc2nc(CN3CCC(Cn4ccnn4)CC3)cc(=O)n12,-3.748
19,Cc1ccsc1C(=O)N1C[C@@H](C(=O)O)[C@H](C(C)C)C1,117.1
20,O=C(NCCCNc1ccc(C(F)(F)F)cn1)c1ccc(F)cc1F,139.7
21,Cc1nc(CN2CCN(Cc3nccn3C)CC2)no1,1.161

row,Structure (SMILES),Percent Effect [%]
1,COCC(c1cccc(C(F)(F)F)c1)N(C)C(=O)c1cc(C)no1 (configuration not stated),-19.18
2,CCN(C)S(=O)(=O)N1CCC(C(O)c2ccc(F)cc2)CC1 (configuration not stated),-5.224
3,COC(=O)C1CCN(C(=O)NCC(C)Cc2cccs2)CC1 (configuration not stated),-16.38
4,CC(C)Sc1nnnn1C1CCCC1,-35.1
5,CN(C)CC1CN(c2ccc(C#N)cn2)CCO1 (configuration not stated),-4.596
6,O=C(NC1CC1)c1cc2c(s1)CCN2C(=O)C1CC1,91.55
7,Cc1cnn(CC2CN(Cc3nc4ccccc4nc3C)CCO2)c1 (configuration not stated),-8.261
8,CCc1nccn1CCC(=O)N1CCCC1c1cncc(NC)n1 (configuration not stated),72.9
9,COc1c(CNC2CCOc3c(Cl)cccc32)c(C)nn1C.Cl (configuration not stated),-20.37
10,CC(=O)NC[C@@H]1C=C(C)[C@H](CC(=O)NCCN(C)C)C[C@H]1C(C)C,6.725
11,CCNC(=O)C1CCN(Cc2ccc(C(=O)Nc3nnc(C)s3)cc2)C1 (configuration not stated),100.1
12,Cc1ccc(N2CCC3(CN(Cc4cccs4)CCC3(F)F)C2)nn1.O=C(O)C(F)(F)F (configuration not stated),80.15
13,Cc1ccc(OC(C)CNC(=O)c2c[nH]nn2)cc1 (configuration not stated),4.97
14,CCOCC1CN(S(=O)(=O)Cc2ccccc2)Cc2nccn2C1 (configuration not stated),112.8
15,CCCC(C)NC(=O)c1ccc(-c2ccco2)[nH]c1=O (configuration not stated),12.91
16,COc1c(CNCc2cnn(C)c2)c(C(C)C)nn1C,-6.64
17,N#Cc1cccc(N2CCC3(CC2)Nc2ccccc2NC3=O)n1,-5.007
18,Cc1n[nH]c(C)c1CNc1ccc(-c2nc(C3CC3)no2)cn1,9.439
19,CCc1n[nH]c(C2CN(C(=O)c3cnc(C)s3)CCO2)n1 (configuration not stated),1.148
20,c1cnn(CC2CN(CCc3ccncc3)CCO2)c1 (configuration not stated),0.6004
